Assay results from PubChem BioAssay (NCATS).
Inconclusive results are not listed. A call without a number means that no potency is given here. Activity calls are given as the source filed them. The call rests on the fitted dose curve; in most records, active means well fitted inhibition curve with a large enough effect; inconclusive means small, poorly fitted or top-dose-only effect; inactive means flat fitted curve, though single readings scatter.

The molecules below were run against Calcium and integrin-binding protein 1 (Homo sapiens) (UniProt Q99828) (assay: Primary qHTS for Identification of Calcium Integrin Binding Protein 1 (CIB1) Competitor (AID 1508620;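 further: GST tagged CIB1 binding a fluorescein labelled alphaIIb integrin peptide tracer; top concentration of the series differs between compounds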)). Details: CIB1-GST / FITC-alphaIIb peptide fluorescence polarization; series mostly up to 114 µM.
Sequence of Calcium and integrin-binding protein 1 (Homo sapiens) (Q99828 whole entry, looked up): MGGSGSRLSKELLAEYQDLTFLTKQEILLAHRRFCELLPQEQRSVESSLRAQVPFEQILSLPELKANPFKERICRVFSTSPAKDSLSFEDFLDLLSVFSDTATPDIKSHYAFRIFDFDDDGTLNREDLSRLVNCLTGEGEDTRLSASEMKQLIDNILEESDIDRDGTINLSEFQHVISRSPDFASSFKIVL
Procedure, shortened: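 CIB1-GST (1 uM final) and compound incubated 15 min at room temperature before adding FITC-alphaIIb peptide tracer (100 nM final). Competition for binding read by fluorescence polarization (ex 480, em 540) after another 15 min at room temperature.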

Row | Compound | Potency
1 | COc1ccc(C2Nc3ccccc3C(=O)N2CCO)cc1COc1c(C)cc(NC(C)=O)cc1C (stereo not given) | inactive
2 | COc1ccc(C2Nc3ccccc3C(=O)N2Cc2cccc(Cl)c2)cc1COc1ccc(NC(C)=O)cc1 (stereo not given) | inactive
3 | Cc1ccc(C2N=C(Nc3nc4ccccc4o3)NC3=C2C(=O)CCC3)cc1 (stereo not given) | inactive
4 | COC(=O)c1ccc(O)c2ncccc12 | inactive
5 | O=S(=O)(c1ccc2c(c1)OCCO2)N1CCN(S(=O)(=O)c2ccccc2Cl)CC1 | inactive
6 | Cc1ccc(C2N=C(Nc3nc4ccccc4o3)NC3=C2C(=O)CCC3)s1 (stereo not given) | inactive
7 | Cn1cncc1CNc1ncnc2ccc(-c3ccc4c(c3)OCO4)cc12 | inactive
8 | O=C(CSc1nnc(-c2cccc([S+](=O)([O-])N3CCCC3)c2)n1-c1ccccc1)Nc1cccc(F)c1 | inactive
9 | COc1ccc(C2Nc3ccccc3C(=O)N2Cc2ccccc2)cc1COc1c(C)cccc1C (stereo not given) | inactive
10 | O=C(Nc1ccc(F)c(C(F)(F)F)c1)Nc1nnc(-c2cccnc2)s1 | inactive
11 | O=C(NC(c1ccco1)c1cc(Cl)c2cccnc2c1O)c1ccccc1 (stereo not given) | inactive
12 | NC(=O)C1CCN(c2cc(-c3ccc4c(c3)OCCCO4)ncn2)CC1 | inactive
13 | Cc1cn([C@H]2C[C@H](N[S+](=O)([O-])Cc3ccc([N+](=O)[O-])cc3)[C@@H](CO)O2)c(=O)[nH]c1=O | inactive
14 | Cc1cc(C)n2ncc(C(=O)Nc3ccc(C#N)cc3)c2n1 | inactive
15 | Cn1c2ccsc2c2cnn(Cc3ccc(F)cc3)c(=O)c21 | inactive
16 | COc1ccc(C2=Nn3c(nnc3-c3ccccc3O)SC2)cc1OC | inactive
17 | O=C(Nc1ncc(Cc2ccc(C(F)(F)F)cc2)s1)c1ccc(-c2ccc([N+](=O)[O-])cc2)o1 | inactive
18 | CC(=O)Nc1sc2c(c1-c1nc3ccccc3s1)CCN(C(C)C)C2 | inactive
19 | Cc1cc(C)nc(NC(=S)N2CCN(c3ccc(C(F)(F)F)cc3C(F)(F)F)CC2)c1 | inactive
20 | Cc1cc(C)nc(NC(=S)N2CCN(c3ncccc3C(F)(F)F)CC2)c1 | inactive

Row | Compound | Potency
21 | O=C(Cc1ccccc1)Nc1sc2c(c1C(=O)Nc1ccc(Cl)cc1)CCOC2 | inactive
22 | CC(C)(C)OC(=O)N1CCN(c2ccc(OCc3ccc(-c4ccc(C#N)cc4)o3)cc2)CC1 | inactive
23 | COc1ccc(C2c3c(ncn(CCN4CCOCC4)c3=N)Oc3ccc4ccccc4c32)cc1OC (stereo not given) | inactive
24 | CN(Cc1ccc(-c2ccccc2)cc1)c1nc(-c2ccccc2C(F)(F)F)nc2ccccc12 | inactive
25 | COc1ccc(C2Nc3ccccc3C(=O)N2Cc2ccc(C(F)(F)F)o2)cc1COc1c(C)cccc1C (stereo not given) | inactive
26 | N#Cc1c(-c2ccc(Br)cc2)no[n+]1[O-] | inactive
27 | COc1ccc(C2Nc3cccc(OC)c3C(=O)N2Cc2ccco2)cc1COc1c(C)cc(NC(C)=O)cc1C (stereo not given) | inactive
28 | O=[S+]([O-])(Nc1ccc(N2CCNCC2)cc1)c1ccc(NCc2ccc(Cl)cc2O)cc1 | inactive
29 | Cc1ccc(OCCn2c(CCNC(=O)Cc3ccccc3)nc3ccccc32)cc1 | inactive
30 | O=C(O)c1cccc(-n2cccc2)c1 | inactive
31 | Cc1cc2c(s1)c1cnn(Cc3ccc(C)c(F)c3F)c(=O)c1n2C | inactive
32 | O=C1NS(=O)(=O)c2cc(Cl)ccc21 | inactive
33 | Cc1cnc(-c2ccccc2C(C)C)nc1NCC1CN(c2cccnc2)C1 | inactive
34 | N#Cc1nc(Nc2cc(F)cc(Cl)c2)nc(NC2CCCC2)n1 | inactive
35 | Cc1ccsc1CN(C)c1ncnc2ccc(-c3ccc4c(c3)OCO4)cc12 | inactive
36 | FC(F)(F)c1ccccc1-c1nc(NCc2ccc(Br)cc2)c2ccccc2n1 | inactive
37 | Cc1nc2ccccn2c1P(=O)(c1ccccc1)c1ccccc1 | inactive
38 | CC(=O)Nc1sc2c(c1-c1nc3ccccc3s1)CNCC2 | inactive
39 | Cc1cccc(-n2cnc3cc(C(=O)N4CCC(Br)CC4)ccc32)c1 | inactive
40 | O=[S+]([O-])(Nc1ccc(-c2nc3ccccc3[nH]2)cc1)c1ccc2c(c1)OCO2 | inactive
